# Results published in PubChem BioAssay.
# Several values for one entry are separate records, joined by “and”; a condition that tells them apart may be missing. Equal entries are not always repeated. Activity calls are given as the source filed them.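 Rule for the calls, unless noted: active = mean z-score across replicates of 1.96 or higher in either the MELAS or the Rieske mutant cell line; inactive = the rest.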
# Legend:
# [1] = sensitizers of A549 cells to miR-34 induction, primary screen, imaging, A549 dox-inducible miR-34, nuclei and caspase counts (AID 1347080;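 active = compounds whose cell count with miR-34 switched on is under 0.7 times the count with it off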); details: A549 miR-34 inducible, Hoechst nuclei count, 48 h
# [2] = survival rescue of mitochondrial mutant cells in low glucose, primary screen, MELAS cybrids, Rieske KO mouse fibroblasts, CellTiter-Glo (AID 1508586);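 note: z relative to plate mean and SD of compound and empty wells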
# [3] = viability rescue of complex I mutant cybrids, primary screen, cell-based, galactose medium, ATP luminescence (AID 1645843;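 active = z-score of at least 1.8 in each of two replicates, scored against plate mean and spread of sample wells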;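 note: positive z means more ATP and so rescue of galactose-driven cybrid death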); details: complex I mutant cybrid cells, 72 h, stronger effect = higher value
# [4] = hESC survival regulators, cell-based (AID 493140; call rule not given here;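 note: cells exposed to compounds for four days before counting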); details: human embryonic stem cell survival screen; stronger effect = higher value
# [5] = liver-stage malaria parasite growth inhibition, primary screen, cell-based, HepG2, luciferase luminescence, HepG2 viability (AID 624349; in the data active = parasite load remaining mostly below about 12%, no sharp cut-off; inactive = mostly above about 10%;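 note: 100% = mean of DMSO negative control wells on the same plate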); details: P. berghei liver stage in HepG2, luciferase luminescence, concentration not given here; parasite load remaining: stronger effect = lower value; viability: measured here: HepG2 viability without parasites
# [6] = biological target: NAD(+) hydrolase SARM1 (Homo sapiens) (UniProt Q6SZW1); assay: SARM1 TIR NADase inhibitors, cell lysate, NAD-Glo luminescence (AID 1508614;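 active = compound whose remaining NAD level is above about 45 nM, limit read from the data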;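 note: higher remaining NAD means stronger inhibition of SARM1 NADase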); details: SAM-TIR HEK293T lysate NADase, at 1 µM, stronger effect = higher value
# [7] = biological target: Mitogen-activated protein kinase 7 (Homo sapiens) (UniProt Q13164); assay: ERK5 transactivation activators in reporter cells, primary screen, cell-based, HTS (AID 1508626;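 active = luciferase signal above three times the same-plate solvent-only control wells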;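 note: luciferase driven by Gal4-ERK5 fusion binding five Gal4 sites before minimal TATA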); details: HeLa Gal4-ERK5 transactivation, 18 h, at 5 µM, stronger effect = higher value
# [8] = measured here: relative caspase fold change +Dox/-Dox
# [9] = measured here: total cells with miR-34 induction, stronger effect = lower value
# [10] = measured here: total cells without miR-34 induction
# [11] = MELAS cybrid survival, CellTiter-Glo 48 h, stronger effect = higher value
# [12] = Rieske KO mouse fibroblast survival, CellTiter-Glo 72 h
# [13] = stronger effect = lower value, cell number ratio, induced over uninduced
# Sequence of NAD(+) hydrolase SARM1 (Homo sapiens) (Q6SZW1 whole entry, looked up, the tested form may be a part): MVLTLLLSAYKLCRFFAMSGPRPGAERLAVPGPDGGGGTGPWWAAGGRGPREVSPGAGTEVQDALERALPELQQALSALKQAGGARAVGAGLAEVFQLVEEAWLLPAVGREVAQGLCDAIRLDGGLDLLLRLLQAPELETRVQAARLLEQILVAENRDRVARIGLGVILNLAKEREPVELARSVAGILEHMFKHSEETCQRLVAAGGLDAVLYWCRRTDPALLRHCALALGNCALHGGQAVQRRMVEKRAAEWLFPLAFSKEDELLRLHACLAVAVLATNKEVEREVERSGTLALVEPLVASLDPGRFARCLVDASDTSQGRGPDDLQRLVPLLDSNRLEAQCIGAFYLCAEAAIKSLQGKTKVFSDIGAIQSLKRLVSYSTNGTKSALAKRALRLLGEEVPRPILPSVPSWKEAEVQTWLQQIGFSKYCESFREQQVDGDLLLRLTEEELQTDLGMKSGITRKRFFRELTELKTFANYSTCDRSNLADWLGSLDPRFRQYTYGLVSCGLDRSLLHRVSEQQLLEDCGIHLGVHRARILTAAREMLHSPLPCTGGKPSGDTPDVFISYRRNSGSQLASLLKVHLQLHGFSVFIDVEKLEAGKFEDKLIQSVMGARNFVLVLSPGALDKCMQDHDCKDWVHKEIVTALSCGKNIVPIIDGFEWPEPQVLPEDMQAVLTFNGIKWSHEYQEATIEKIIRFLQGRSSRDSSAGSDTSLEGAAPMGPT
# Sequence of Mitogen-activated protein kinase 7 (Homo sapiens) (Q13164 whole entry, looked up, the tested form may be a part): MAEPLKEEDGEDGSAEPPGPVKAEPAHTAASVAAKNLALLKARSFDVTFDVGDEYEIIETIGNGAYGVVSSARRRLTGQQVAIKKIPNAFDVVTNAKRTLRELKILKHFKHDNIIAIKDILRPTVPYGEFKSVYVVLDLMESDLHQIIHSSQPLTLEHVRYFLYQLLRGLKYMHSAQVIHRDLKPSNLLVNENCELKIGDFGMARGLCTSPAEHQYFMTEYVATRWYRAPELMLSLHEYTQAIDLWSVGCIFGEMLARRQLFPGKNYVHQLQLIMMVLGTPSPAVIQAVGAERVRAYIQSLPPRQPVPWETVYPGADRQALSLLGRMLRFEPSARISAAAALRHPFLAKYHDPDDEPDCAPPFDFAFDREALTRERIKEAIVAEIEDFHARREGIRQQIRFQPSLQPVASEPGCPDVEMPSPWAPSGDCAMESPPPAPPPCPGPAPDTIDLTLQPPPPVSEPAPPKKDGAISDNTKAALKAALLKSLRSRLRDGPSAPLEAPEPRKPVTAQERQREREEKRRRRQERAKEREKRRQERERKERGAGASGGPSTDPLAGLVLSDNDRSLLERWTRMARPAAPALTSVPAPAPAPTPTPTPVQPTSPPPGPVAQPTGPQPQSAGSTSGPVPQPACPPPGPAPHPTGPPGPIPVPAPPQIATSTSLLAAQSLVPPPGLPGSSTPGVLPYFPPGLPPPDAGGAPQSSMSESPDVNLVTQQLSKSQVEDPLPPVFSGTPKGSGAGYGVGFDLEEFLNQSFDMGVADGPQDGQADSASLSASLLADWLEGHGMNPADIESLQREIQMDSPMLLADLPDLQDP
SMILES,fold change ([1]; stronger effect = lower value),"fold change [1, 8]","cell count [1, 9]","cell count [1, 10]","z-score [2, 11]","z-score [2, 12]",z-score [3],"fold change [1, 13]",survival [4],parasite load remaining [5],viability [5] [%],remaining NAD [6],luciferase signal [7]
Oc1ccc(C2(c3ccc(O)cc3)CCCCC2)cc1,0.911 (inactive),0.41,7610,8350,-0.617 (inactive),-0.22,-1.9 (inactive),–,–,–,–,–,–
CCCN1CCO[C@@H]2c3cc(O)ccc3OC[C@@H]21,–,0.482,8140,8590,0.111 (inactive),0.146,–,0.947 (inactive),–,–,–,–,–
CC(C)(c1ccccc1)c1ccc(O)cc1,0.897 (inactive),0.637,8850,9870,0.409 (inactive),-0.32,0.62 (inactive),–,–,–,–,–,–
CN1C2CCC1CC(=O)C2,–,0.54,8780,10200,0.543 (inactive),-0.508,0.545 (inactive),0.86 (inactive),–,–,–,–,–
CC(Cc1ccccc1)NCCC(c1ccccc1)c1ccccc1 (stereo not given),1.36 (inactive),0.226,3500,2580,-0.835 (inactive) and -1.25 (inactive),-0.134 and -0.319,-2.66 (inactive),–,2.25 (inactive),54.7% (inactive),77.6,–,–
Clc1ccc(C(Cn2ccnc2)OCc2c(Cl)cccc2Cl)c(Cl)c1 (stereo not given),–,1.06 and 1.05,8420 and 7330,9620 and 7910,-0.214 (inactive) and 1.01 (inactive),-1.26 and 0.334,–,0.876 (inactive) and 0.926 (inactive),–,–,–,–,–
C[C@H]1CN(C2CCC(C#N)(c3ccc(F)cc3)CC2)CC[C@@]1(C(=O)O)c1ccccc1 (stereo not given in full),0.857 (inactive),1.09,9640,11200,0.032 (inactive),0.209,0.74 (inactive),–,–,36.7% (inactive),68,–,–
CN1CCCCC1Cn1cc(C(=O)c2cc([N+](=O)[O-])ccc2I)c2ccccc21 (stereo not given),0.887 (inactive) and 1.03 (inactive),0.479 and 0.87,5220 and 6710,5890 and 6500,0.0965 (inactive),-0.371,–,–,–,–,–,–,–
C=CC(C)(C)c1cc2cc3c(cc2oc1=O)OC(C(C)(C)O)C3 (stereo not given),–,0.587,5210,6170,-1.27 (inactive),0.752,-2.66 (inactive),0.846 (inactive),–,–,–,–,–
O=c1ccc2cc(OC3OC(CO)C(O)C(O)C3O)c(O)cc2o1 (stereo not given),–,0.851,9070,9440,-0.23 (inactive),0.0251,–,0.961 (inactive),–,–,–,–,–
CCC1C=CC=CCC(C)C(O)[C@@](C)(O)C(=O)C(C)[C@@H](O)C(C)C(=O)C(C)C(O)C(C)C=CC(=O)OC2C(C)[C@]3(CCC(C)C(CC(C)O)O3)OC(CC1)[C@H]2C (stereo not given in full),–,0.572,3070,2800,-0.13 (inactive),-0.402,–,1.1 (inactive),–,–,–,–,–
C=CC[C@@]1(O)CC[C@H]2[C@@H]3CCC4=CC(=O)CCC4=C3C=C[C@@]21C,–,0.451,7350,8350,-0.295 (inactive),-0.164,–,0.88 (inactive),–,–,–,–,–
CC1C=CC=CCCC=CC=CC=CC=CC(OC2OC(C)C(O)C(N)C2O)CC2O[C@@](O)(CC(O)C(O)CCC(O)CC(O)CC(O)CC(=O)OC(C)C(C)C1O)CC(O)C2C(=O)O (stereo not given in full),–,1.01,7910,8370,0.0382 (inactive),0.415,–,0.946 (inactive),–,–,–,–,–
C=CCN1CC[C@]23c4c5ccc(O)c4O[C@H]2/C(=N/N=C2\CC[C@@]4(O)[C@H]6Cc7ccc(O)c8c7[C@@]4(CCN6CC=C)[C@H]2O8)CC[C@@]3(O)[C@H]1C5,0.791 (inactive),1.27,7760,9820,-0.547 (inactive),-0.931,-1.6 (inactive),–,–,8.58% (inactive),59,–,–
CN1C[C@H](C(=O)N[C@]2(C)O[C@@]3(O)[C@@H]4CCCN4C(=O)[C@H](Cc4ccccc4)N3C2=O)C=C2c3cccc4[nH]cc(c34)C[C@H]21,0.866 (inactive),1.34,8820,10200,-0.409 (inactive),-0.32,1.08 (inactive),–,–,33.4% (inactive),106,10 nM (inactive),80 AU (inactive)
N#Cc1cnn(-c2ccc(Cl)cc2)c1N,0.852 (inactive),1.03,8030,9420,-0.167 (inactive),-0.085,0.29 (inactive),–,–,–,–,–,–
CC1CCCC=C[C@@H]2CC(O)C[C@H]2C(O)C=CC(=O)O1 (stereo not given in full),–,1.21,2230,2050,4.01 (active),-2.64,–,1.09 (inactive),–,–,–,–,–
CCCC[N+]1(C)[C@@H]2CC(OC(=O)C(CO)c3ccccc3)C[C@H]1[C@@H]1O[C@@H]12 (stereo not given in full),–,1.14,9330,9930,-0.311 (inactive),0.426,–,0.94 (inactive),–,–,–,–,–
COCC1OC(=O)c2coc3c2[C@@]1(C)C1=C(C3=O)[C@@H]2CCC(=O)[C@@]2(C)CC1OC(C)=O (stereo not given in full),–,0.632,3850,4130,3.45 (active),-0.534,–,0.933 (inactive),–,–,–,–,–
C=C[C@H]1CN2CCC1C[C@H]2C(O)c1ccnc2ccccc12 (stereo not given in full),–,0.691,8540,9140,-0.21 (inactive),0.792,–,0.935 (inactive),–,–,–,–,–
